# MRP-1 activ = activators of MRP-1. viability increase, % at 10 µM. 140,000 compounds, 0.61% hits. H69AR cells + doxorubicin, viability rescue, CellTiter-Glo;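 active = viability gain under doxorubicin at or above a set limit, the compound median plus 3 SD, cut at about 4.7% in these data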;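 also: MRP-1 overexpressing cells given doxorubicin 25 µM after compound pretreatment; 18-22 h compound pretreatment then 72 h with doxorubicin before readout; 0% = doxorubicin-only wells and 100% = vehicle-treated cells without doxorubicin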
# CYP2C9 act = increases human cytochrome P450 2C9 activity; 96,000 compounds, 1.4% hits; activation factor at 5 µM; P11712; recombinant CYP2C9, luciferin-H conversion, luminescence; hits give high values; factor 1 = untreated enzyme, 0 = blocked;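 active = activation factor of 2 or more for CYP2C9 at a 5 µM dose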;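 also: 0 = sulfaphenazole-blocked wells and 1 = vehicle-only wells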
# CYP2C9 inhib = blocks human cytochrome P450 2C9; P11712; CYP2C9 Supersomes, luciferin-H conversion, luminescence; inhibition, % at 5 µM; 96,000 compounds, 20% hits;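 active = blocking of liver enzyme CYP2C9 beyond about 50% at 5 µM, limit read from the data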
# CYP2C19 act = activators of human cytochrome P450 2C19; activation factor at 5 µM; P33261; recombinant CYP2C19, luciferin-H EGE luminescence; hits give high values; 0 = fully inhibited enzyme, 1 = untreated enzyme; 96,000 tested, under 10 active;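 active = activation factor of at least 2 at 5 µM in the primary screen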;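 also: 0 = wells with 2.5 mM tranylcypromine and 1 = vehicle-only wells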
# Target sequence (P33261 whole entry, looked up): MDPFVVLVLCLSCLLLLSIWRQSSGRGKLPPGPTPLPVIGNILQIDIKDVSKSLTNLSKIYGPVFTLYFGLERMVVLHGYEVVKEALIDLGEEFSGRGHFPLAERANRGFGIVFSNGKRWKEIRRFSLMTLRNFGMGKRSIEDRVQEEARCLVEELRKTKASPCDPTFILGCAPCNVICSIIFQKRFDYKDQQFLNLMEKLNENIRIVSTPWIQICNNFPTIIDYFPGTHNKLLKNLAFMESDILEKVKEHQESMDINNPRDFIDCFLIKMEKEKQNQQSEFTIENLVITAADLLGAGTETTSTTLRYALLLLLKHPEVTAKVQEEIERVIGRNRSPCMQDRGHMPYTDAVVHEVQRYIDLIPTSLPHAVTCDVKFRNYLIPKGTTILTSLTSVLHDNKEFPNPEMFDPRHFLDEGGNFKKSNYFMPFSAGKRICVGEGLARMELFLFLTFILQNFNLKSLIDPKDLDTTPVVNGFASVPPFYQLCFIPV
# MRP resist rev = MRP-mediated drug resistance reversal | H69AR cells + 2 uM doxorubicin, CellTiter-Glo, 72 h | differential viability (reversal), % at 10 µM | 85,000 compounds, 0.04% hits;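 active = viability drop by adding the cancer drug above about 55%, with treated viability meeting a 40% cutoff, limit read from the data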;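 also: viability without doxorubicin minus viability with 2 µM doxorubicin for each compound; larger differential means the compound sensitizes cells more to doxorubicin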
# CYP2C19 inh = inhibitors of human CYP2C19. P33261. inhibition, % at 5 µM. 96,000 compounds, 21% hits. CYP2C19 Supersomes, luciferin-H EGE luminescence, 30 min;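 active = CYP2C19 inhibition above a set limit at 5 µM in the primary screen, cut at about 50% in these data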;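 also: plate controls were negative control wells for no effect and 2.5 mM tranylcypromine positive control for full effect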
# An asterisk follows results filed as active; . = no result given. Compounds with a hit are over-represented: about 21% of the library has one in this group of screens.
SMILES,MRP-1 activ,CYP2C9 act,CYP2C9 inhib,CYP2C19 act,MRP resist rev,CYP2C19 inh
Cc1cccc(-c2nnc3sc(-c4ccccc4C)nn23)c1,-5,0.2,81*,0.1,6,89*
COc1ccc(NS(=O)(=O)c2c(F)cc(F)c(Cl)c2F)cc1S(=O)(=O)N1CCCCC1,-3,.,.,.,.,.
Cc1cccc(-n2ncc3c(NC(C)C)ncnc32)c1,1,0.9,12,0.9,7,8
Cc1cc(F)ccc1NCc1cc2c(cc1[N+](=O)[O-])OCO2,0,1,2,0.7,.,28
O=C1NC(=O)/C(=C\c2ccccc2Oc2ccc(F)c(F)c2)S1,-2,0.2,85*,0.9,.,13
COc1ccc(CCNS(=O)(=O)c2ccc3c(c2)n(C)c(=O)c(=O)n3C)cc1OC,-2,1.1,-8,1,.,3
COc1ccccc1N1CCN(C(c2cc3ccc(C)cc3[nH]c2=O)c2nnnn2C2CCCC2)CC1 (configuration not stated),-3,0.1,91*,0.3,5,72*
C1=C(CCNCC2CCCCC2)CCCC1,-3,1,-1,0.1,.,88*
O=C(CSc1ncc(-c2ccc(F)cc2)[nH]1)Nc1cccc(O)c1,-2,0.9,10,0.5,-3,51*
COc1ccc(N(CC(=O)Nc2ccc3c(c2)OCCO3)S(=O)(=O)c2cccnc2)cc1,-1,0.5,48,0.8,.,25
CCOC(=O)Oc1ccc2c(c1)C(C)=CC(C)(C)N2C(=O)OCC,-1,1.2,-20,0.4,-5,56*
Cc1nn(CCC#N)c(NC(=O)c2ccc(Cl)cc2Cl)c1P(=O)(Nc1ccc([N+](=O)[O-])cc1)N1CCOCC1 (configuration not stated),-1,0.9,11,1.1,-5,-6
CCOC(=O)CSC1=C(C#N)C(c2ccc(C)cc2)C2=C(CCCC2=O)N1 (configuration not stated),1,0.2,78*,0.8,16,21
COC(=O)C1=C(C)NC(=O)CC1c1cc2c(cc1Br)OCO2 (configuration not stated),1,0.3,71*,0.2,5,82*
COC(=O)c1ccc(NC(=S)NC2CC3CCC2C3)cc1 (configuration not stated),-5,.,.,.,.,.
CC(C)OCCCNC(=O)c1sc(=S)n(C)c1N,-2,0.3,67*,0.4,1,57*
Cn1cnnc1SCNC(=O)C(F)(F)F,-2,0.7,25,1,-11,-3
COc1cc(C(=O)OCC(=O)Nc2ccc(F)cc2F)cc(OC)c1OC,-3,0.7,33,0.4,.,65*
CCCc1cc(C(=O)Nc2ccccc2C(=O)OC)no1,-4,2.2*,-117,0.8,7,20
CCOc1ccc(OCC)c(NC(=O)C2CCCN(c3ncccn3)C2)c1 (configuration not stated),-1,0.6,38,0.4,-14,60*
CC(C)(C)c1ccc(-c2nnc(SCCN3C(=O)c4ccccc4C3=O)o2)cc1,-2,0.2,84*,0.2,17,78*
CSc1nc(C)c2cc(C)oc2n1,-3,1.2,-19,1.1,2,-14
Cc1ccc(C(=O)CSc2ccccn2)cc1,-2,0.6,43,0.2,-16,82*
Cc1[nH]n(-c2ccccc2)c(=O)c1/C=N/NC(=O)c1cccc([N+](=O)[O-])c1,-4,0.9,13,1.1,.,-10
O=S(=O)(c1cccs1)N1CCCc2cccc(O)c21,-2,2.9*,-194,0.3,.,66*
SMILES,MRP-1 activ,CYP2C9 act,CYP2C9 inhib,CYP2C19 act,MRP resist rev,CYP2C19 inh
O=C(C1CCCN(S(=O)(=O)c2cccc3cccnc23)C1)N1CCc2ccccc21 (configuration not stated),-3,1.3,-29,0.7,-31,29
CC1=NNC(=O)C(CC(=O)Nc2ccc(Cl)c(Cl)c2)C1 (configuration not stated),1,.,.,.,.,.
Cc1ccc2nc(N3CCN(Cc4nnnn4C4CCCC4)CC3)c(C#N)cc2c1,-4,.,.,.,17,.
CCCNC(=O)c1cnc(Sc2ncc(C(F)(F)F)cc2Cl)n1C,-2,0.3,71*,0.8,11,24
O=C(COC(=O)CCc1nc2ccccc2c(=O)[nH]1)NC(=O)NC1CCCC1,0,.,.,.,.,.
CCc1ccc2[nH]c(=O)c(CN(Cc3ccco3)S(=O)(=O)c3ccc4c(c3)OCCO4)cc2c1,-4,1.1,-10,1.1,-4,-7
COc1ccc(C2C(C(=O)c3ccccc3)=C(C)Nc3nc4ccccc4n32)c(OC)c1 (configuration not stated),-1,.,.,.,.,.
COc1cccc(OCC(O)CN(CCO)Cc2ccccc2)c1 (configuration not stated),-1,0.7,29,0.7,.,25
Cc1ccc(C)c(N(CC(=O)NC2CCCC2)C(=O)CCCC(=O)Nc2ccccn2)c1,-3,0.2,83*,0.2,38,80*
CCS(=O)(=O)N1Cc2ccccc2CC1C(=O)Nc1nc2ccccc2s1 (configuration not stated),-4,.,.,.,.,.
Cc1cc(C)c(NC(=O)CSc2nc(COc3ccccc3)nc3ccccc23)c(C)c1,0,0.1,85*,0.5,.,46
Cc1cc(OCC(=O)Nn2cnnc2)c(C)cc1Br,0,0.1,90*,0,3,99*
CCn1c(=S)[nH]c2ccccc21,-1,1.5,-55,0.8,10,16
COc1ccccc1-c1nc(-c2ccc(Br)cc2)no1,-2,1.2,-16,1,-10,-1
Cc1ccc(-c2nn(-c3ccccc3)cc2/C=C(\C#N)c2cccc(C#N)c2)o1,0,0.4,64*,0.7,10,28
Cc1nc(NC(=O)/C=C/c2ccc(C(C)(C)C)cc2)sc1C(=O)N(C)C,0,.,.,.,.,.
O=C(OCc1nc2ccccc2s1)C1CCN(S(=O)(=O)c2cccs2)CC1,-2,0,95*,0.2,-11,82*
C=CCn1c(N)c(C(=O)Nc2ccccc2OC)sc1=S,-5,0.2,85*,0.2,4,78*
O=C(CCNC(=O)c1ccccc1)OCN1C(=O)c2ccccc2C1=O,-2,1.1,-5,1,-9,-1
COc1ccc(CN(C(=O)Cc2cccs2)C(C(=O)NC2CCCC2)c2ccncc2)cc1 (configuration not stated),-3,0.3,67*,0.2,.,80*
COc1ccc(N(CC(=O)Nc2cc(OC)ccc2OC)S(=O)(=O)c2c(C)nn(C)c2C)cc1,-1,0.2,84*,0.2,-11,76*
Cc1ccc(OCC(=O)N/N=C/C=C/c2ccco2)cc1C,0,.,.,.,.,.
CCCN1C=CC(=C/C=C(\C#N)C(=O)OCC)C=C1,-2,0.6,36,1,3,-3
CC(C)OC(=O)/C(=C\c1ccc2c(c1)c1ccccc1n2C)NC(=O)c1ccccc1,0,0.2,76*,0.6,.,37
Cc1ccc(NC(=O)Cn2cc3c(n2)CCC(C)C3)cc1 (configuration not stated),0,0.8,20,0.8,7,16
CC1CCCCN1CCNC(=O)c1ccc2c(=O)n(CCc3ccccc3)c(=O)[nH]c2c1 (configuration not stated),-4,1,1,0.8,10,21

# Screens: PubChem, several laboratories
